Consider 16 compounds from PubChem BioAssay (NCI).

This is part of a sample that, as a whole, favours compounds with a hit. Of some 83,000 tested, about 20% had one in any assay.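 Cell lines were cultured in 96-well plates, exposed to a single compound concentration, and assessed for percent growth 48 hours later.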 A number with no mark means an inactive call. Active and inactive are the calls of the source. The calls were made as follows: active = growth percent below 10; inactive = the rest.

Test systems include DU-145 prostate; MALME-3M melanoma; MDA-MB-231 breast; RXF 393 renal; SF-268 CNS; SF-295 CNS; SF-539 CNS; UACC-257 melanoma; M14 melanoma; K-562 leukemia.
What all share (assay): NCI-60 one-dose screen, 48 h (100 = growth as untreated, 0 = no growth, -100 = all killed)
Settings in all cases: 10 µM unless noted

As for `Cc1ccc2sc3c(c2c1)OC(N)=C(C#N)C3c1ccc(Cl)cc1` (stereo not given), the growth in the experiment on DU-145 prostate was 76.8%; in the experiment with MALME-3M melanoma, 71.5%; in the experiment with MDA-MB-231 breast, 65.2%; in the experiment on RXF 393 renal, 50.6%; with SF-268 CNS, 89.3%; in the experiment with SF-295 CNS, 74%. Besides, the growth with SF-539 CNS is 70.8%; in the experiment on UACC-257 melanoma, 89.8%; with M14 melanoma it was 64.5%.
As to `Cc1nn(-c2ccccc2)c2ncnc(N/N=C/c3cccc(O)c3)c12`, the growth in the experiment with DU-145 prostate was 67.9%; in the experiment on K-562 leukemia, 13.4%; with MDA-MB-231 breast, 70.8%; with RXF 393 renal, 16.6%; with SF-268 CNS, 55.9%; in the experiment with SF-295 CNS, 46.5%. For the same compound, the growth in the experiment with SF-539 CNS is 50.4%; in the experiment on UACC-257 melanoma, 62.8%; in the experiment with M14 melanoma, 28.6%.
Take `Cc1ccc(S(=O)(=O)N(CC[C@@H]2C[C@H]2c2cc3ccccc3o2)S(=O)(=O)c2ccc(C)cc2)cc1`: the growth with DU-145 prostate was 98.7%; with K-562 leukemia, 83.1%; with MDA-MB-231 breast, 83.6%; in the experiment with RXF 393 renal, 103%; in the experiment with SF-268 CNS, 98.1%; with SF-295 CNS, 101%. Besides, the growth was 101% with SF-539 CNS, 84.9% in the experiment with UACC-257 melanoma and 99% in the experiment with M14 melanoma.
On to `COc1ccc(C2CC(c3cccc(Nc4nc(Cl)nc5cc(OC)c(OC)cc45)c3)=Nc3c(N)nc(N)nc3N2)cc1` (stereo not given), for which the growth in the experiment with DU-145 prostate is 88.8%; in the experiment with K-562 leukemia, 4.51% (active); with MDA-MB-231 breast it was 87%; in the experiment with RXF 393 renal, 76.3%; in the experiment on SF-268 CNS, 86.5%; in the experiment with SF-295 CNS, 60.1%. Besides, the growth in the experiment on SF-539 CNS was 91.9%; in the experiment with UACC-257 melanoma it was 106%; in the experiment with M14 melanoma it was 93.5%.
As to `Nc1nc(N)c2c(n1)NC(c1ccc(C(F)(F)F)cc1)CC(c1ccc(Nc3nc(NCCO)nc(N4CCOCC4)n3)cc1)=N2` (stereo not given), the growth in the experiment with DU-145 prostate is 79.2%; in the experiment with K-562 leukemia, 17.9%; with MDA-MB-231 breast it was 80.8%; with RXF 393 renal, 67.9%; with SF-268 CNS, 63.6%; in the experiment with SF-295 CNS, 73.2%. Besides, the growth with SF-539 CNS was 75.3%; with UACC-257 melanoma, 80.2%; in the experiment with M14 melanoma, 71.7%.
As to `CCO/C=N/C1=C(C#N)C(c2ccc(Cl)cc2)c2sc3c(CC)cccc3c2O1` (stereo not given), the growth with DU-145 prostate was 13.6%; in the experiment on K-562 leukemia, 11.4%; in the experiment with MDA-MB-231 breast it was 37.2%; with RXF 393 renal, -27.7% (active); in the experiment on SF-268 CNS it was 58.3%; with SF-295 CNS, -12.1% (active). The growth with SF-539 CNS was -3.86% (active); in the experiment with UACC-257 melanoma, 70.3%; with M14 melanoma, 8.6% (active).
Turning to `CNC1CCc2c(sc(NC(=O)c3ccc(C(C)(C)C)cc3)c2C(N)=O)C1` (stereo not given), the growth in the experiment with DU-145 prostate was 44.7%; in the experiment with K-562 leukemia, -10% (active); in the experiment on MDA-MB-231 breast, 56.8%; in the experiment with RXF 393 renal, 59.5%; with SF-268 CNS, 79%; with SF-295 CNS, -70.9% (active). The growth was 75.8% in the experiment with SF-539 CNS, 56.2% with UACC-257 melanoma and 52.8% with M14 melanoma.
For `COc1cccc(C(=O)Nc2cccc(C#Cc3cccc4[nH]nc(N)c34)c2)c1`, the growth in the experiment on DU-145 prostate is 70.8%; with MALME-3M melanoma, 79.4%; with MDA-MB-231 breast it was 38.6%; with RXF 393 renal it was -19.5% (active); in the experiment on SF-268 CNS it was 53%; with SF-295 CNS, 54.9%. The figures for the growth with SF-539 CNS, in the experiment with UACC-257 melanoma and with M14 melanoma were 36.1%, 82.8% and 32.6%, respectively.
With `Cc1nn(-c2ccccc2)c2ncnc(N/N=C/c3ccccc3O)c12`, the growth is 21% with DU-145 prostate; 15% with K-562 leukemia; 29.7% in the experiment with MDA-MB-231 breast; -20.4% (active) in the experiment with RXF 393 renal; 8.32% (active) in the experiment with SF-268 CNS; 7.98% (active) with SF-295 CNS. In addition, the growth with SF-539 CNS was -1.39% (active); in the experiment with UACC-257 melanoma, 9.8% (active); in the experiment on M14 melanoma, 0.329% (active).
Regarding `N#Cc1ccccc1Cn1c2nc(=N)c3ccccc3c-2nc2ccccc21`, the growth in the experiment on DU-145 prostate is 60.3%; in the experiment on MDA-MB-231 breast it was 41.8%; with RXF 393 renal it was 54.3%; with SF-268 CNS it was 74.3%; in the experiment with SF-295 CNS it was 52%; in the experiment with SF-539 CNS it was 82.6%. Besides, the values for the growth with UACC-257 melanoma and with M14 melanoma were 41.8% and 70%, respectively.
For the compound `COc1ccc(C2CC(c3ccc(Nc4nc(NCCO)nc(N5CCOCC5)n4)cc3)=Nc3c(N)nc(N)nc3N2)cc1` (stereo not given), the growth in the experiment on DU-145 prostate is 103%; with K-562 leukemia it was 99.1%; in the experiment on MDA-MB-231 breast, 90.6%; in the experiment on RXF 393 renal it was 114%; in the experiment on SF-268 CNS, 90.2%; in the experiment on SF-295 CNS, 106%. The results for the growth with SF-539 CNS, in the experiment with UACC-257 melanoma and with M14 melanoma were 92.2%, 109% and 107%, respectively.
On to `NC(N)=Nc1ccc(Oc2cccc(Nc3ccc(Cl)cc3)c2)cn1`, for which the growth is -18.1% (active) in the experiment with DU-145 prostate; -68.5% (active) in the experiment on K-562 leukemia; 10.7% in the experiment with MDA-MB-231 breast; 1.19% (active) in the experiment with RXF 393 renal; 41.3% in the experiment on SF-268 CNS; -75.1% (active) in the experiment with SF-295 CNS. Moreover, the growth in the experiment on SF-539 CNS was 73.3%; in the experiment with UACC-257 melanoma it was 28.4%; in the experiment on M14 melanoma, 42.2%.
Turning to `COc1cc(OC)c(S(N)(=O)=O)cc1C(C)=O`, the growth in the experiment on DU-145 prostate was 108%; in the experiment with MALME-3M melanoma it was 109%; in the experiment with MDA-MB-231 breast, 101%; in the experiment with RXF 393 renal it was 121%; with SF-268 CNS, 104%; with SF-295 CNS, 100%. For the same compound, the figures for the growth in the experiment with SF-539 CNS, in the experiment with UACC-257 melanoma and in the experiment with M14 melanoma were 101%, 102% and 109%, respectively.
Take `C=CCn1c(SCC(=O)Nc2ccc(C(=O)/C=C/c3cccc([N+](=O)[O-])c3)cc2)nnc1-c1c[nH]c2ccccc12`: the growth in the experiment with DU-145 prostate is 97%; in the experiment with MALME-3M melanoma it was 86.6%; in the experiment with MDA-MB-231 breast it was 85.2%; in the experiment on SF-268 CNS it was 84%; with SF-295 CNS, 91%; in the experiment on SF-539 CNS, 96.4%. For the same compound, the growth with UACC-257 melanoma is 103%.
`CCN1CCN(C(=O)[C@]23CCC(C)(C)C[C@H]2C2=CC[C@@H]4[C@@]5(C)Cc6c([nH]c7ccccc67)C(C)(C)[C@@H]5CC[C@@]4(C)[C@]2(C)CC3)CC1`: the growth in the experiment on DU-145 prostate is 83.3%; in the experiment with MDA-MB-231 breast it was 74.1%; in the experiment with RXF 393 renal, 75.9%; in the experiment on SF-268 CNS, 90.1%; in the experiment with SF-295 CNS it was 91.9%; with SF-539 CNS, 94%. The growth is 88.2% with UACC-257 melanoma and 84.5% with M14 melanoma.
Turning to `C#C[C@]1(O)CC[C@H]2[C@@H]3CC=C4c5sc(-c6ccc(C)cc6)nc5CC[C@]4(C)[C@H]3CC[C@@]21C`, the growth was 39.8% in the experiment with DU-145 prostate; 6.37% (active) in the experiment with K-562 leukemia; 4.97% (active) with MDA-MB-231 breast; -68.1% (active) in the experiment with RXF 393 renal; 7.62% (active) in the experiment on SF-268 CNS; -66.5% (active) in the experiment with SF-295 CNS. The values for the growth in the experiment on SF-539 CNS, with UACC-257 melanoma and in the experiment on M14 melanoma were -47.7% (active), -17.9% (active) and -49.9% (active), respectively.
